# Results published in PubChem BioAssay (Tox21).
# “And” between values parts separate entries of the source, which are not always exact repeats. Equal values may be shown once. Inconclusive results are not listed. A call without a number means that no potency is given here. A structure can be active in one record and inactive in another. The source made the active and inactive calls. Unless noted, calls come from the whole dose curve; as a rule, active = well fitted curve in the direction sought with a large enough effect in the repeat runs; inconclusive = weak or mixed curves; inactive = no such curve, though single readings can be large; an effect the other way counts as inactive or inconclusive.
# Assays:
# [1] = qHTS assay to identify small molecule agonists of the RXR signaling pathway - cell viability counter screen (AID 1159529); note: nearly all actives have a fitted effect of over 50% in size; note: potency is the fitted concentration of half-maximal effect
# In short: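 HEK 293T RXRa-bla cells, 2% CS-FBS; 5 h settle; cpd 16 h 37 C, 5% CO2; CellTiter-Glo 30 min RT, luminescence. Tetraoctyl ammonium bromide as positive control.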
# [2] = qHTS assay to identify small molecule antagonists of the retinoid acid receptor (RAR) signaling pathway - cell viability counter screen (AID 1159551); note: nearly all actives have a fitted effect of over 35% in size; note: potency is the fitted concentration of half-maximal effect
# In short: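 C3RL4 RARE-luciferase cells, 1,000/well, incubated overnight, then dosed with compound plus 1 uM retinol (final). After 6 hr at 37 C, viability read by CellTiter-Glo ATP luminescence following 30 min at room temperature.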
# [3] = qHTS assay to identify small molecule antagonists of the retinoic acid receptor (RAR) signaling pathway (AID 1159552; note: nearly all actives have a fitted effect of over 50% in size; note: potency is the fitted concentration of half-maximal effect)
# In short: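 Cells of the C3RL4 line were seeded, incubated overnight, then dosed with compounds in DMSO followed immediately by retinol (1 uM final). Six hours later luciferase detection reagent went in; signal was measured after 30 min at RT.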
# [4] = qHTS assay to identify small molecule agonists of the retinoic acid receptor (RAR) signaling pathway (AID 1159553); note: potency is the fitted concentration of half-maximal effect
# In short: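 C3RL4 RARE-luciferase cells were seeded at 1,000/well and grown overnight at 37 C, then exposed to compounds for 6 hr at 37 C, 5% CO2. Luciferase reagent was added and luminescence was read after 30 min at room temperature.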
# [5] = qHTS assay to identify small molecule antagonists of the estrogen related receptor (ERR) signaling pathway - cell viability counter screen (AID 1224818);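 note: potency is the fitted concentration of half-maximal effect; viability measured after 17.5 h of compound exposure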
# In short: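 ERR cells, 2,000 per well, compound added after 6 h and incubated 17.5 h at 37 C. Viability read by CellTiter-Fluor fluorescence after a further 30 min at 37 C.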
# [6] = qHTS assay to identify small molecule antagonists of the estrogen related receptor (ERR) signaling pathway (AID 1224819;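 note: luminescence from an ERR-driven luciferase reporter measured with One-Glo reagent; series mostly up to about 46 µM; nearly all actives have a fitted effect of over 50% in size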)
# In short: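 ERR reporter cell line (NTP) plated at 2,000 cells/well, settled 6 h at 37C/5% CO2, then exposed to LOPAC compounds for 18 h at 37C. One-Glo luciferase luminescence read after 30 min at room temperature.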
# [7] = qHTS assay to identify small molecule agonists of the estrogen related receptor (ERR) signaling pathway (AID 1224820); note: potency is the fitted concentration of half-maximal effect
# In short: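 Cells: ERR line from NTP, 2,000/well. Pre-incubation 6 h, 37 C/5% CO2. Compound (DMSO) pin transfer, 18 h 37 C. One-Glo, 30 min RT, luminescence.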
# [8] = tested on: estrogen-related receptor alpha (ERRalpha) with PGC-1alpha coactivator, human; assay: qHTS assay to identify small molecule antagonists of the estrogen related receptor signaling pathway with the pleiotropic PPARgamma coactivator (PGC) (AID 1224821; calls by dose curve;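 note: series mostly up to about 46 µM; lower luminescence signal means antagonism of PGC/ERR signalling; nearly all actives have a fitted effect of over 50% in size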)
# In short: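 Luminescent read-out (One-Glo, 30 min at room temperature) following 18 h treatment of PGC/ERR cells at 37 C with compounds delivered in DMSO. Cells had settled 6 h at 37 C/5% CO2 before dosing.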
# [9] = qHTS assay to identify small molecule agonists of the estrogen related receptor signaling pathway with the pleiotropic PPARgamma coactivator (PGC) (AID 1224823); note: potency is the fitted concentration of half-maximal effect
# In short: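 Steps: plate PGC/ERR cells at 2,000 cells/well; incubate 6 h, 37 C/5% CO2; pin-transfer compounds (DMSO); incubate 18 h, 37 C; add One-Glo; 30 min RT; read luminescence.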
smiles,measurement,setting,value
C[C@]12Cc3cn[nH]c3C[C@@H]1CC[C@@H]1[C@@H]2CC[C@@]2(C)[C@H]1CC[C@]2(C)O,Potency,[1],6.01 µM (active)
same,Potency,[2],inactive
same,Potency,[3],inactive
COc1ccc2[nH]cc(CCN(C(C)C)C(C)C)c2c1,Potency,[1],inactive
same,Potency,[2],inactive
same,Potency,[3],inactive
CNC(C)(C)Cc1ccccc1,Potency,[1],inactive
same,Potency,[2],inactive
COc1cnc(OC)n2nc(NS(=O)(=O)c3c(OCC(F)F)cccc3C(F)(F)F)nc12,Potency,[1],inactive
same,Potency,[2],inactive
CCCCN(CCCC)C(=S)[S-].CCCCN(CCCC)C(=S)[S-].[Ni+2],Potency,[1],inactive
same,Potency,[2],inactive
same,Potency,[3],inactive
CCCCc1ccccc1,Potency,[1],inactive
same,Potency,[2],inactive
C=CC(=O)[O][Sn]([CH2]CCC)([CH2]CCC)[CH2]CCC,Potency,[1],1.38 µM (active)
same,Potency,[2],6.11 µM (active)
same,Potency,[3],0.864 µM (active)
C1=CCC=C1,Potency,[1],inactive
same,Potency,[2],inactive
CC(=O)[O-].CC(=O)[O-].CC(=O)[O-].[Cr+3],Potency,[1],inactive
same,Potency,[2],inactive
Cc1ccc([N+](=O)[O-])[c]2c1[O][Hg]2,Potency,[1],3.01 µM (active)
same,Potency,[2],6.68 µM (active)
same,Potency,[3],1.5 µM (active)
O=[N+]([O-])c1cc(C(F)(F)F)c(Cl)c([N+](=O)[O-])c1Nc1ncc(C(F)(F)F)cc1Cl,Potency,[1],7.76 µM (active)
same,Potency,[2],54.5 µM (active)
same,Potency,[3],30.6 µM (active)
[F][Sn]([c]1ccccc1)([c]1ccccc1)[c]1ccccc1,Potency,[1],0.692 µM (active)
same,Potency,[2],17.2 µM (active)
same,Potency,[3],0.243 µM (active)
[O-][Cl+3]([O-])([O-])O,Potency,[1],inactive
same,Potency,[2],inactive
CN1CCc2cc3c(cc2C1O)OCO3 (configuration not stated),Potency,[1],inactive
same,Potency,[2],inactive
Oc1ccc(Cl)c(Cl)c1,Potency,[1],inactive
same,Potency,[2],inactive
CCn1cc[n+](C)c1 (tested in a mixture with another compound),Potency,[1],inactive
same,Potency,[2],inactive
CCOC(=O)Cc1ccccc1,Potency,[1],inactive
same,Potency,[2],inactive
same,Potency,[3],inactive
Clc1ccc(C(c2ccc(Cl)cc2)C(Cl)Cl)cc1,Potency,[1],39.5 µM (active) and 38.9 µM (active)
same,Potency,[2],inactive
CC(=O)[O-].CC(=O)[O-].O.O.O.[Pb+2],Potency,[1],inactive
same,Potency,[2],inactive
C=C(C)C(=O)[O][Sn]([CH2]CCC)([CH2]CCC)[CH2]CCC,Potency,[1],1.1 µM (active)
same,Potency,[2],7.7 µM (active)
same,Potency,[3],2.73 µM (active)
O=C1C(Cl)=C(Cl)C(=O)C(Cl)=C1Cl,Potency,[1],38.9 µM (active)
same,Potency,[2],60.9 µM (active) and inactive
same,Potency,[3],54.3 µM (active) and 61.1 µM (active)
N#Cc1sc2c(=O)c3ccccc3c(=O)c=2sc1C#N,Potency,[1],9.77 µM (active)
same,Potency,[2],27.3 µM (active)
same,Potency,[3],30.6 µM (active)
Nc1nc(N)c(N)c(N)n1,Potency,[1],inactive
same,Potency,[2],inactive
same,Potency,[3],inactive
same,Potency,[4],inactive
CCCN,Potency,[1],inactive
same,Potency,[2],inactive
same,Potency,[3],inactive
same,Potency,[4],inactive
CCCCN(CCCC)C(=S)S,Potency,[1],inactive
same,Potency,[2],inactive
same,Potency,[3],inactive
same,Potency,[4],inactive
CC(C)NCC(O)c1ccccc1Cl (configuration not stated),Potency,[1],inactive
same,Potency,[2],inactive
same,Potency,[3],inactive
same,Potency,[4],inactive
Nc1ccc(N=Nc2ccccc2)cc1,Potency,[1],inactive
same,Potency,[2],inactive
same,Potency,[3],inactive
same,Potency,[4],0.386 µM (active)
same,Potency,[5],31.8 µM (active)
same,Potency,[6],inactive
same,Potency,[7],10.1 µM (active)
same,Potency,[8],inactive
same,Potency,[9],14.2 µM (active)
CC#C[C@]1(O)CC[C@H]2[C@@H]3C[C@H](C)C4=CC(=O)CC[C@]4(C)[C@H]3CC[C@@]21C,Potency,[1],inactive
same,Potency,[2],inactive
same,Potency,[3],13.3 µM (active)
same,Potency,[4],inactive
N#CCCl,Potency,[1],9.08 µM (active)
same,Potency,[2],inactive
same,Potency,[4],inactive
ClSC(Cl)(Cl)Cl,Potency,[1],inactive
same,Potency,[2],inactive
same,Potency,[3],inactive
same,Potency,[4],inactive
c1csc(-c2ccc(-c3cccs3)s2)c1,Potency,[1],inactive
same,Potency,[2],inactive
same,Potency,[3],inactive
same,Potency,[4],1.72 µM (active)
CCC1(CC)C(=O)N=C(O)NC1=O,Potency,[1],inactive
same,Potency,[2],inactive
same,Potency,[3],inactive
same,Potency,[4],inactive
CN1[C@@H]2CC[C@H]1CC(O)C2 (some centres not stated),Potency,[1],inactive
same,Potency,[2],inactive
same,Potency,[3],inactive
same,Potency,[4],inactive
CC(C)[C@@H](Nc1ccc(C(F)(F)F)cc1Cl)C(=O)OC(C#N)c1cccc(Oc2ccccc2)c1 (some centres not stated),Potency,[1],inactive
same,Potency,[2],inactive
same,Potency,[3],inactive
same,Potency,[4],inactive
